# Screen size: about 39,000 compounds; about 3,300 (8.5%) were called active. The sample holds actives, similar compounds and a random draw of the others, so the mix is not that of the screen.
# Tested on: HepG2
# Test: cytotoxicity call (relative viability < 0.9)
# Conditions: 10 µM
row,SMILES,cytotoxicity call
1,O=C(/C=C/c1cccc(-c2cn(CC(=O)N3CCC4(CC3)C(=O)NCN4c3ccccc3)nn2)c1)NO,inactive
2,COc1ccc([Si](C)(C)[C@@H]2[C@@H](CC(=O)N(CCO)Cc3ccccc3)O[C@]3(C(=O)N(C)c4c(Br)cc(C)cc43)[C@H]2C)cc1,inactive
3,C[C@@H]1CN([C@H](C)CO)C(=O)c2cc(C#Cc3ccccc3F)cnc2O[C@H]1CN(C)S(=O)(=O)c1ccccc1F,inactive
4,C[C@@H]1CCCCO[C@@H](CN(C)C(=O)Nc2cccc3ccccc23)[C@H](C)CN([C@H](C)CO)C(=O)c2cc(NS(C)(=O)=O)ccc2O1,inactive
5,CN(C)C(=O)Cn1c(=O)oc2ccccc21,inactive
6,C[C@@H]1CN([C@@H](C)CO)C(=O)c2cc(NC(=O)NC3CCCCC3)ccc2O[C@H]1CN(C)Cc1ccc(C(F)(F)F)cc1,inactive
7,C[C@@H]1CCCCO[C@H](CN(C)C(=O)Nc2ccccc2)[C@H](C)CN([C@@H](C)CO)C(=O)c2cc(NS(=O)(=O)c3cccs3)ccc2O1,inactive
8,C[C@H]1[C@H](NC(=O)/C(=N\OC(C)(C)C(=O)O)c2csc(N)n2)C(=O)N1S(=O)(=O)O,inactive
9,O=C1c2ccccc2[C@](Cc2ccccc2I)(C(=O)NCc2ccccc2)[C@H](c2ccc(CO)cc2)N1C1CCCCC1,inactive
10,O=c1[nH]c(=S)[nH]nc1O,inactive
11,COC(=O)[C@H](Cc1ccccc1)N1CC2=C[C@H](C3CC3)n3c(=O)n(C)c(=O)n3[C@@H]2[C@H]1[C@H](O)Cc1ccccc1,inactive
12,CN(C)c1nc(SCC(N)=O)nc(N(C)C)n1,inactive
13,CC1=C(C(=O)O)N2C(=O)[C@@H](NC(=O)[C@H](N)c3ccc(O)cc3)[C@H]2SC1,inactive
14,C[C@@H]1CCCCO[C@@H](CN(C)C(=O)Nc2ccc3c(c2)OCO3)[C@@H](C)CN([C@H](C)CO)C(=O)c2cc(NS(=O)(=O)c3ccc(F)cc3)ccc2O1,inactive
15,COc1ccc2c3c([nH]c2c1)[C@H](CO)N(C[C@]13CN(CC2CCCCC2)C1)C(=O)Nc1cccc(c1)F,active
16,Cc1noc(C)c1S(=O)(=O)Nc1ccc2c(c1)C(=O)N([C@H](C)CO)C[C@H](C)[C@H](CN(C)C)OCCCC[C@H](C)O2,inactive
17,COc1ccc(S(=O)(=O)Nc2ccc3c(c2)C(=O)N([C@H](C)CO)C[C@H](C)[C@H](CN(C)Cc2ccc(C(=O)O)cc2)OCCCC[C@@H](C)O3)cc1,inactive
18,C[C@H](CO)N1C[C@H](C)[C@H](CN(C)S(=O)(=O)c2ccccc2)OCCCC[C@H](C)Oc2ccc(NC(=O)Nc3cccc4ccccc34)cc2C1=O,inactive
19,CN1C(=O)c2cc(NC(=O)c3ccc(F)c(F)c3)ccc2OC[C@@H]2O[C@@H](CC(=O)N3CCOCC3)CC[C@H]21,inactive
20,COc1ccc(NC(=O)Nc2ccc3c(c2)CC(=O)N([C@H](C)CO)C[C@H](C)[C@@H](CN(C)Cc2ccc(Cl)c(Cl)c2)O3)cc1,inactive
21,C[C@@H]1CN([C@@H](C)CO)C(=O)c2cc(NC(=O)Nc3ccc(C(F)(F)F)cc3)ccc2O[C@@H]1CN(C)S(=O)(=O)c1ccc(Cl)cc1,active

row,SMILES,cytotoxicity call
1,O=C(C[C@H]1CC[C@H](NC(=O)c2ccc(F)cc2)[C@H](CO)O1)NCc1ccncn1,inactive
2,C[C@@H]1CN([C@@H](C)CO)C(=O)c2cc(NS(=O)(=O)c3ccccc3)ccc2O[C@@H](C)CCCCO[C@H]1CN(C)C(=O)Nc1cccc2ccccc12,active
3,O=C(CCCCCNC(=O)OCc1ccc(CO[C@@H]2C[C@H](C3CCCCC3)C=C(C(=O)N3CCN(Cc4ccccc4)CC3)O2)cc1)NO,inactive
4,C[C@H]1CN([C@@H](C)CO)C(=O)c2cccc(NC(=O)Nc3ccccc3)c2O[C@@H]1CN(C)Cc1ccc(-c2ccccc2)cc1,inactive
5,C[C@@H]1CCCCO[C@H](CN(C)C(=O)Nc2cccc3ccccc23)[C@@H](C)CN([C@@H](C)CO)C(=O)c2cc(NC(=O)CCCN(C)C)ccc2O1,inactive
6,Cc1noc(C)c1NC(=O)Nc1ccc2c(c1)C(=O)N([C@@H](C)CO)C[C@@H](C)[C@@H](CN(C)C(=O)NC1CCCCC1)OCCCC[C@@H](C)O2,inactive
7,CC(C)CC#Cc1ccc2c(c1)O[C@@H](CN(C)S(=O)(=O)c1ccc(F)cc1)[C@H](C)CN([C@H](C)CO)S2(=O)=O,inactive
8,C[C@@H]1CN([C@@H](C)CO)C(=O)c2cc(NC(=O)Nc3ccccc3)ccc2O[C@@H](C)CCCCO[C@H]1CN(C)S(=O)(=O)c1cccc(F)c1,inactive
9,COCC#Cc1ccc2c(c1)O[C@@H](CN(C)C(=O)C1CCCCC1)[C@@H](C)CN([C@H](C)CO)S2(=O)=O,inactive
10,C[C@H]1CN([C@@H](C)CO)C(=O)c2cccc(NS(C)(=O)=O)c2O[C@@H]1CN(C)C(=O)Nc1ccc(F)cc1,inactive
11,C[C@H](CO)N1C[C@H](C)[C@@H](CN(C)Cc2ccc(Oc3ccccc3)cc2)Oc2ccc(NS(=O)(=O)c3ccc(Cl)cc3)cc2CC1=O,inactive
12,C=CC[C@@H](CC(=O)N[C@@H](CO)Cc1ccccc1)C(=O)NC[C@@H](OC(=O)[C@@H](CC=C)Cc1ccc(F)cc1)c1ccccc1,inactive
13,C[C@@H]1CN([C@@H](C)CO)C(=O)c2cc(NC(=O)Nc3ccc(C(F)(F)F)cc3)ccc2O[C@@H]1CN(C)Cc1ccc(Oc2ccccc2)cc1,active
14,C[C@H]1CN([C@@H](C)CO)S(=O)(=O)c2ccc(C#CCN(C)C)cc2O[C@H]1CN(C)C(=O)CN(C)C,inactive
15,CC(C)(C)OC(=O)CC[C@]12N=C(c3ccc(OCCCO)cc3)O[C@H]1c1ccccc1CN(Cc1ccccc1)C2=O,inactive
16,Cc1noc(C)c1S(=O)(=O)N(C)C[C@H]1Oc2c(NC(=O)c3cnccn3)cccc2C(=O)N([C@H](C)CO)C[C@H]1C,inactive
17,CC(C)CC#Cc1cnc2c(c1)C(=O)N([C@@H](C)CO)C[C@@H](C)[C@@H](CN(C)S(=O)(=O)c1cccs1)O2,inactive
18,COc1ccc(CN(C)C[C@H]2Oc3ccc(NS(=O)(=O)c4cn(C)cn4)cc3CC(=O)N([C@@H](C)CO)C[C@H]2C)cc1,inactive
19,C[C@H](CO)N1C[C@H](C)[C@@H](CN(C)Cc2ccc(C(F)(F)F)cc2)Oc2ccc(NC(=O)CCCCCC(=O)Nc3ccccc3N)cc2C1=O,inactive
20,C[C@@H]1CCCCO[C@@H](CN(C)C(=O)NC2CCCCC2)[C@H](C)CN([C@@H](C)CO)C(=O)c2cc(NS(=O)(=O)c3ccccc3)ccc2O1,active
21,Cl.N=C(N)NC(=N)NCCc1ccccc1,inactive

row,SMILES,cytotoxicity call
1,COc1ccccc1S(=O)(=O)N[C@H]1C=C[C@H](CC(=O)N2CCN(C)CC2)O[C@H]1CO,inactive
2,COc1cccc(C#Cc2cnc3c(c2)C(=O)N([C@H](C)CO)C[C@H](C)[C@@H](CN(C)C(=O)C2CCC2)O3)c1,inactive
3,C[C@H]1CN([C@@H](C)CO)C(=O)c2cc(NC(=O)CCCCCC(=O)Nc3ccccc3N)ccc2O[C@@H]1CN(C)Cc1ccccc1,active
4,COc1ccccc1CN1C(=O)c2ccccc2[C@@]2(Cc3ccccc3N(Cc3ccccc3)C2=O)[C@@H]1c1ccc(CO)cc1,inactive
5,C[C@@H]1CCCCO[C@@H](CN(C)C(=O)C2CCCCC2)[C@H](C)CN([C@H](C)CO)C(=O)c2cc(NS(=O)(=O)c3cccs3)ccc2O1,inactive
6,C[C@@H]1CN([C@H](C)CO)C(=O)c2cc(NC(=O)CCN3CCOCC3)ccc2O[C@@H]1CN(C)C(=O)Nc1ccc2c(c1)OCO2,inactive
7,C[C@@H]1CCCCO[C@@H](CN(C)Cc2ccc(Cl)c(Cl)c2)[C@@H](C)CN([C@H](C)CO)C(=O)c2cc(NC(=O)Cc3ccccc3)ccc2O1,active
8,C[C@@H]1CN([C@@H](C)CO)S(=O)(=O)c2ccc(Br)cc2O[C@H]1CN(C)CC1CCOCC1,inactive
9,C[C@@H]1CN([C@H](C)CO)C(=O)c2cc(NS(=O)(=O)c3cccs3)ccc2O[C@@H](C)CCCCO[C@@H]1CN(C)Cc1ccc(C(=O)O)cc1,inactive
10,C=CCC[C@@H](Cc1ccc(F)cc1)C(=O)OC[C@@H](NC(=O)[C@@H](CC=C)CC(=O)N[C@@H](CO)Cc1ccccc1)C(C)(C)C,inactive
11,C[C@H](CO)N1C[C@H](C)[C@H](CN(C)S(=O)(=O)c2cccs2)Oc2ccc(NC(=O)Cn3cnnn3)cc2C1=O,inactive
12,C[C@@H]1CN([C@H](C)CO)C(=O)c2cc(NC(=O)Nc3ccccc3)ccc2O[C@H]1CN(C)Cc1ccc(Oc2ccccc2)cc1,active
13,CC(C)NC(=O)Nc1ccc2c(c1)C(=O)N([C@@H](C)CO)C[C@@H](C)[C@@H](CN(C)S(=O)(=O)c1cn(C)cn1)OCCCC[C@@H](C)O2,inactive
14,C[C@H](CO)N1C[C@H](C)[C@H](CN(C)S(C)(=O)=O)Oc2ccc(NC(=O)NC3CCCCC3)cc2CC1=O,inactive
15,CCN(CCCCOC(=O)c1ccc(OC)c(OC)c1)C(C)Cc1ccc(OC)cc1.Cl (stereo unspecified),active
16,C[C@@H]1CCCCO[C@@H](CN(C)S(=O)(=O)c2cccs2)[C@@H](C)CN([C@@H](C)CO)C(=O)c2cc(NC(=O)c3ccccc3)ccc2O1,inactive
17,C[C@@H]1CCCCO[C@@H](CN(C)Cc2ccc(Cl)c(Cl)c2)[C@@H](C)CN([C@@H](C)CO)C(=O)c2cc(NS(=O)(=O)c3ccc(Cl)cc3)ccc2O1,active
18,COc1cnc(NS(=O)(=O)c2ccc(N)cc2)nc1,inactive
19,C[C@H](CO)N1C[C@H](C)[C@@H](CN(C)Cc2ccc(C(F)(F)F)cc2)Oc2ccc(NC(=O)Nc3ccc(F)cc3)cc2CC1=O,active

# From the antibiotic and cytotoxicity screens of Wong et al. (2023)
